Experiment: S. pombe growth modifiers, basal conditions – strain 972, OD600, 24 h, no modulator, primary screen (AID 1090);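 note: basal condition with compound alone and no growth modifier present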
Settings: S. pombe 972 growth, higher = more signal, called active from +8 up or from −8 down
Note: test concentration not given here.

z-score, inactive:
COC(=O)CC=C[C@@H](C)[C@@H]1C=C[C@H](O)[C@@H](CO)O1 1.08, C[C@@H](ON=C1[C@H]2CCn3c(=O)n(-c4ccccc4)c(=O)n3[C@H]2[C@H](O)[C@@H]2O[C@H]12)c1cn([C@@H]2COC[C@H]2O)nn1 0.636, CC(CCC(=O)OC[C@H]1O[C@H](C#Cc2ccccc2)C=C[C@@H]1Oc1ccc(C)cc1)=NO[C@H](C)c1cn([C@H](CO)Cc2ccccc2)nn1 -0.372, C#CCCCON=C1C[C@@H](O)[C@@H](O)[C@@H]2[C@@H]3C(=O)N(C(C)(C)C)C(=O)[C@@H]3CC[C@H]12 -0.401, COc1ccc(COC(=O)NN=C2C[C@@H](O)[C@@H](O)[C@@H]3[C@@H]4C(=O)N(C5CCCCC5)C(=O)[C@@H]4CC[C@H]23)cc1 0.586, COC(=O)CC=C[C@H](C)[C@@H](OCc1cccc(Br)c1)[C@@H](C)[C@H](OC)C1CCCCC1 -1.28, Cc1ccc(S(=O)(=O)N[C@@H]2COC(=O)[C@@H](C)COC(=O)CC=C[C@H]2C)cc1 0.227, O=C1[C@H]2[C@H]3[C@H](O)[C@H](O)CC(=NO[C@@H]4O[C@H](CO)[C@@H](O)[C@H](O)[C@H]4O)[C@H]3CC[C@H]2C(=O)N1c1cccc(Oc2ccccc2)c1 0.0816, CCC1=NOC(CCC2CC(OC(=O)NCc3cccc4c3OCO4)CC3(CCCC(COC(=O)NCCc4ccccc4OC)O3)O2)C1 (stereo not given) 0.168, CCOC(=O)[C@H](CC(C)C)NC(=O)CCC1CC(OC(=O)NCc2cccc3ccccc23)CC2(CCCC(COC(=O)NCCOc3ccccc3)O2)O1 (stereo not given in full) 0.269, O=c1n(Cc2cc3c(cc2Cl)OCO3)c(=O)n2n1CC[C@@H]1C(=NOCc3ccccc3)[C@H]3O[C@H]3[C@@H](O)[C@@H]12 -1.25, COC(=O)[C@@H]1CC[C@H](C)[C@@H](c2ccc(C)cc2)N1C(=O)c1ccc(C=NO[C@@H](C)c2cn([C@H](CO)Cc3ccccc3)nn2)cc1 0.249, CC(C)=CCCC(C)=CCON=C1C[C@@H](O)[C@@H](O)[C@@H]2[C@@H]3C(=O)N(Cc4ccccc4)C(=O)[C@@H]3CC[C@H]12 -1.58, CC(C)C[C@H](NC(=O)CCC1CC(OC(=O)NCc2cccc3ccccc23)CC2(CCCC(COC(=O)NCc3ccccc3)O2)O1)C(=O)NCC(c1ccccc1)c1ccccc1 (stereo not given in full) 0.333, CC(C)CON=C1C[C@@H](O)[C@@H](O)[C@@H]2[C@@H]3C(=O)N(C4CCCCC4)C(=O)[C@@H]3CC[C@@H]12 -0.513, C[C@@H](c1ccccc1)N1C(=O)[C@H]2[C@H]3[C@H](O)[C@H](O)CC(=NO[C@@H]4O[C@H](CO)[C@@H](O)[C@H](O)[C@H]4O)[C@H]3CC[C@H]2C1=O 1.06, COC(=O)[C@@H]1CC[C@H](C)[C@@H](c2ccc(C)cc2)N1C(=O)c1ccc(C=NOC[C@@H](C)[C@H](OCc2ccccc2)C(C)C)cc1 -6.29, C[C@@H](c1ccccc1)N1C(=O)[C@H]2[C@H]3[C@H](O)[C@H](O)CC(=NOCc4ccccc4)[C@H]3CC[C@H]2C1=O 0.107, COC(=O)CC=C[C@@H](C)[C@@H](C=NOCC[C@@H]1C=C[C@H](OC(C)=O)[C@@H](COC(C)=O)O1)OC -0.295

Experiment: budding yeast growth modifiers under rapamycin – strain BY4716, OD600, 96 h, primary screen (AID 1091)
Settings: S. cerevisiae BY4716 + rapamycin, higher = more signal, called active from +8 up or from −8 down

z-score, inactive:
C#CCCCON=C1[C@H]2CCn3c(=O)n(C)c(=O)n3[C@H]2[C@H](O)[C@@H]2O[C@H]12 0.658, CCCCC#C[C@@H]1C=C[C@H](OC(C)=O)[C@@H](COC(C)=O)O1 -1.25, CO[C@@H]1COC(=O)[C@@H](C)COC(=O)[C@@H](C)NC(=O)CC=C[C@@H]1C -2.47, Cc1ccc(S(=O)(=O)OC[C@H]2CN3[C@H](c4ccc(Br)cc4)[C@@H](C)CC[C@H]3C(=O)O2)cc1 -3.38, COc1ccc(COC(=O)NN=C2C[C@@H](O)[C@@H](O)[C@@H]3[C@@H]4C(=O)N(c5cccc(Oc6ccccc6)c5)C(=O)[C@@H]4CC[C@@H]23)cc1 0.752, O=C1C2=CC[C@H]3C(=O)N(c4cccc(Oc5ccccc5)c4)C(=O)[C@H]3[C@H]2[C@H](O)[C@@H]2O[C@H]12 -0.147, CC(CCN1CCCCc2nc(C)c(C)cc21)=NO[C@H](C)c1cn([C@H](CO)Cc2ccccc2)nn1 -0.382, CO[C@@H]1COC(=O)[C@H](CCSC)NC(=O)CC=C[C@@H](C)COC(=O)CCC[C@H]1C -1.25, CC(CCN1CCCc2nc(C)c(C)cc21)=NO[C@@H](C)c1cc(-c2c(C)cc(C)cc2C)no1 -0.381, CO[C@@H]1COC(=O)[C@@H](C)NC(=O)CC=C[C@@H](C)[C@H](NS(=O)(=O)c2ccc(C)cc2)COC(=O)[C@H](C)NC(=O)CC=C[C@H]1C -0.331, CCN1C(=O)[C@H]2[C@H]3[C@H](O)[C@H](O)CC(=NOC[C@H]4O[C@H](c5ccccc5)C=C[C@@H]4Oc4ccc(OC)cc4)[C@@H]3CC[C@H]2C1=O -0.175, CCOC(=O)[C@H](CC(C)C)NC(=O)CCC1CC(OC(=O)NCc2cccc3ccccc23)CC2(CCCC(COC(=O)NCC3CCCCC3)O2)O1 (stereo not given in full) 0.0127, CC(C)CCN1CCc2nc(COc3ccccc3)c3c(c2C1)CO[C@@H](C)C3 -0.531, COC(=O)CC=C[C@@H](C)[C@@H](C=NO[C@H](C)c1cn([C@H](CO)Cc2ccccc2)nn1)OC -0.0624, CON=C(C)CCC(=O)OC[C@H]1O[C@H](c2ccccc2)C=C[C@@H]1Oc1ccc(OC)cc1 1.4, CCOC(=O)NN=C1C[C@@H](O)[C@@H](O)[C@@H]2[C@@H]3C(=O)N(c4cccc(Oc5ccccc5)c4)C(=O)[C@@H]3CC[C@@H]12 -0.869, CCN1C(=O)[C@H]2[C@H]3[C@H](O)[C@H](O)CC(=NO[C@@H](C)c4cn([C@H](CO)Cc5ccccc5)nn4)[C@@H]3CC[C@H]2C1=O 0.726, COC(=O)CC=C[C@@H](C)[C@@H]1C=C[C@H](O)[C@@H](CO)O1 0.531, C[C@@H](ON=C1[C@H]2CCn3c(=O)n(-c4ccccc4)c(=O)n3[C@H]2[C@H](O)[C@@H]2O[C@H]12)c1cn([C@@H]2COC[C@H]2O)nn1 0.0921, CC(CCC(=O)OC[C@H]1O[C@H](C#Cc2ccccc2)C=C[C@@H]1Oc1ccc(C)cc1)=NO[C@H](C)c1cn([C@H](CO)Cc2ccccc2)nn1 1.31, C#CCCCON=C1C[C@@H](O)[C@@H](O)[C@@H]2[C@@H]3C(=O)N(C(C)(C)C)C(=O)[C@@H]3CC[C@H]12 -0.0894, COc1ccc(COC(=O)NN=C2C[C@@H](O)[C@@H](O)[C@@H]3[C@@H]4C(=O)N(C5CCCCC5)C(=O)[C@@H]4CC[C@H]23)cc1 0.818, COC(=O)CC=C[C@H](C)[C@@H](OCc1cccc(Br)c1)[C@@H](C)[C@H](OC)C1CCCCC1 0.99, Cc1ccc(S(=O)(=O)N[C@@H]2COC(=O)[C@@H](C)COC(=O)CC=C[C@H]2C)cc1 1.02, O=C1[C@H]2[C@H]3[C@H](O)[C@H](O)CC(=NO[C@@H]4O[C@H](CO)[C@@H](O)[C@H](O)[C@H]4O)[C@H]3CC[C@H]2C(=O)N1c1cccc(Oc2ccccc2)c1 -0.642, CCC1=NOC(CCC2CC(OC(=O)NCc3cccc4c3OCO4)CC3(CCCC(COC(=O)NCCc4ccccc4OC)O3)O2)C1 (stereo not given) 0.327, CCOC(=O)[C@H](CC(C)C)NC(=O)CCC1CC(OC(=O)NCc2cccc3ccccc23)CC2(CCCC(COC(=O)NCCOc3ccccc3)O2)O1 (stereo not given in full) 0.231, O=c1n(Cc2cc3c(cc2Cl)OCO3)c(=O)n2n1CC[C@@H]1C(=NOCc3ccccc3)[C@H]3O[C@H]3[C@@H](O)[C@@H]12 -0.756, COC(=O)[C@@H]1CC[C@H](C)[C@@H](c2ccc(C)cc2)N1C(=O)c1ccc(C=NO[C@@H](C)c2cn([C@H](CO)Cc3ccccc3)nn2)cc1 1.25, CC(C)=CCCC(C)=CCON=C1C[C@@H](O)[C@@H](O)[C@@H]2[C@@H]3C(=O)N(Cc4ccccc4)C(=O)[C@@H]3CC[C@H]12 -1.29, CC(C)C[C@H](NC(=O)CCC1CC(OC(=O)NCc2cccc3ccccc23)CC2(CCCC(COC(=O)NCc3ccccc3)O2)O1)C(=O)NCC(c1ccccc1)c1ccccc1 (stereo not given in full) -0.576, CC(C)CON=C1C[C@@H](O)[C@@H](O)[C@@H]2[C@@H]3C(=O)N(C4CCCCC4)C(=O)[C@@H]3CC[C@@H]12 0.423, C[C@@H](c1ccccc1)N1C(=O)[C@H]2[C@H]3[C@H](O)[C@H](O)CC(=NO[C@@H]4O[C@H](CO)[C@@H](O)[C@H](O)[C@H]4O)[C@H]3CC[C@H]2C1=O 0.749, COC(=O)[C@@H]1CC[C@H](C)[C@@H](c2ccc(C)cc2)N1C(=O)c1ccc(C=NOC[C@@H](C)[C@H](OCc2ccccc2)C(C)C)cc1 -1.51, C[C@@H](c1ccccc1)N1C(=O)[C@H]2[C@H]3[C@H](O)[C@H](O)CC(=NOCc4ccccc4)[C@H]3CC[C@H]2C1=O 0.0942, COC(=O)CC=C[C@@H](C)[C@@H](C=NOCC[C@@H]1C=C[C@H](OC(C)=O)[C@@H](COC(C)=O)O1)OC 0.474

Reference: PubChem BioAssay
